Source: PubChem BioAssay
Rows were chosen to be rich in hits. Some 1.1% of all compounds tested hit in one or more screens of this group.
OPRM1-OPRD1 inv = inverse agonist of human OPRM1-OPRD1 heterodimerization; actives 0.21% (n = 340,000); inhibition, % at 9.3 µM; AID 504357; P35372+P41143; cell-based MOR-DOR heterodimer luminescence, inverse agonism; in the data active = inhibition above about 22%, passing the limit was not always enough;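 note: 0% = cells with DMSO and 100% = wells without cells with DMSO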
HTR5A ag = activates human HTR5A in OPRM1-OPRD1 agonist counter-screen. P47898. HTR5A agonist assay, luminescence, cell-based. activation, % at 9.3 µM. actives 0.61% (n = 340,000). AID 504692; in the data active = activation mostly above about 9.5%, no sharp cut-off; inactive = mostly below about 7.6%;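 note: 0% = cells with vehicle only and 100% = reference agonist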
Target sequence (P47898 whole entry, looked up): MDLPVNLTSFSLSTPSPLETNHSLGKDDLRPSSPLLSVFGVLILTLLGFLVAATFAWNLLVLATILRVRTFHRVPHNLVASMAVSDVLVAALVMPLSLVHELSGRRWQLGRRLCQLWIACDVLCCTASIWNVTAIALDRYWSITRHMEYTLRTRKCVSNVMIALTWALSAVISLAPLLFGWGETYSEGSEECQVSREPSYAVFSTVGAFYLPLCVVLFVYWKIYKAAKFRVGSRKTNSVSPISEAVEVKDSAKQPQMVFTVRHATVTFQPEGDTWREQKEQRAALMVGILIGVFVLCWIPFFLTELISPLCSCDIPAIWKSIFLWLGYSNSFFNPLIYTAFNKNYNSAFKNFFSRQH
MOR-DOR ag-1 = OPRM1-OPRD1 heterodimerization agonism; actives 0.3% (n = 340,000); P35372+P41143; cells, luminescence; activation, % at 9.3 µM; AID 504326;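 note: 0% = vehicle-treated cells and 100% = reference agonist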
HTR5A inv ctr = counter-screen for OPRM1-OPRD1 inverse agonists: human HTR5A inverse agonism; inhibition, % at 9.3 µM; actives 0.083% (n = 340,000); P47898; HTR5A cell line, luminescence; AID 504634; in the data active = inhibition mostly above about 23%, no sharp cut-off; inactive = mostly below about 18%;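 note: 0% = cells with DMSO and 100% = no-cell wells with DMSO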
MOR-DOR ag-2 = promotes OPRM1-OPRD1 heterodimerization in HTR5A counter-screen. shares compounds with HTR5A ag. actives 13% (n = 800). activation, % at 9.3 µM. U2OS counter-screen cells, complementation luminescence, 3 h
HTR5A ag confirm = confirmation of human HTR5A agonists | shares compounds with HTR5A ag | HTR5A agonist cell assay, luminescence | activation, % at 9.3 µM | actives 17% (n = 800) | AID 504915; in the data active = activation above about 17%;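 note: 0% = cells with vehicle only and 100% = full reference agonist response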
An asterisk follows results filed as active; . = not tested or not shown. Cut-off read from the data, not from the text of the source, unless noted: active = activation above about 18%; inactive = the rest.

SMILES	OPRM1-OPRD1 inv	HTR5A ag	MOR-DOR ag-1	HTR5A inv ctr	MOR-DOR ag-2	HTR5A ag confirm
CCc1cc(C(=O)N2CCN(C(=O)c3ccccc3)CC2)sc1C	18.1	-2.6	-3.5	6.4	.	.
CCOC(=O)/C=C1\SCC(=O)N1CC(=O)Nc1cc(S(=O)(=O)N(C)C)ccc1C	15.3	0.9	-3.0	-3.4	.	.
O=C(CSc1n[nH]c(-c2ccco2)n1)Nc1sc2c(c1C(=O)Nc1ccccc1)CCCC2	-5.6	18.5*	1.0	-29.7	2.6	3.9
CCOc1ccc(S(=O)(=O)NN)cc1	17.3	14.4*	-2.9	-85.2	-1.9	0.3
Cc1cccc(C(=O)O/N=C2\CCSc3ccc(C)cc32)c1	-7.8	15.4*	1.6	9.5	7.2	41.2*
Cc1oc(-c2ccc(Cl)cc2)nc1CN1CCC(C(=O)N2CCN(Cc3ccccc3)CC2)CC1	-26.1	15.5*	5.1	-42.9	2.0	2.8
Cc1ccc(-n2ncc3c(NCc4ccc5c(c4)OCO5)ncnc32)c(C)c1	-6.5	14.5*	1.3	-10.5	0.8	2.9
CC1CCCCN1C(=S)NC(=O)c1cc(Br)ccc1Cl (stereo not given)	8.0	-7.3	-1.9	18.0	.	.
COC(=O)C1=C(C)N(Cc2ccccc2)C(=NCc2cc(OC)c(OC)c(OC)c2)N[C@H]1c1ccc(Br)cc1	-13.3	14.4*	2.4	-11.7	-0.7	0.0
O=C(N/N=C/c1cn(Cc2cccc(F)c2)c2ccccc12)c1cc(O)cc(O)c1	-15.0	17.4*	3.7	-44.7	283.7*	2.2
Cc1ccccc1N(CC(=O)NCCSc1ccccn1)S(=O)(=O)c1ccccc1	18.4	2.0	-3.6	-5.3	.	.
CC1(C)C(c2cccs2)=NC(c2ccccc2)N1O (stereo not given)	14.5	4.7	-2.8	-14.3	.	.
COc1ccc(NC(=O)CN(C)CC(=O)Nc2ccc3c(c2)CCC3)cc1	11.0	-2.0	-2.1	-9.9	.	.
CN(c1ccc([N+](=O)[O-])cc1/C=N/NC(=O)COc1ccccc1)C1CCCCC1	6.8	1.8	-1.3	8.7	.	.
NNc1nc(-c2ccccc2)c2cc(Br)ccc2n1	20.4	-1.1	-4.6	4.1	.	.
COc1cc2nc(N3CCN(c4cc(C)ccc4C)CC3)nc(N)c2cc1OC	-78.9	16.6*	14.2	-65.0	13.0	6.3
CC1(C)C(c2ccccc2)=NC(c2ccccc2)N1O (stereo not given)	17.7	-2.6	-3.5	-22.8	.	.
CCN1CCC(O)(/C=C/c2ccc(C(C)C)cc2)C(C(=O)/C=C/c2ccc(C(C)C)cc2)C1 (stereo not given)	-15.6	18.4*	3.2	-70.8	51.3*	26.9*
COc1ccc(CNC(=O)CN(CC2CCCO2)C(=O)CNS(=O)(=O)c2ccccc2)cc1 (stereo not given)	12.2	17.5*	-2.1	-51.4	4.3	3.1
CN(Cc1ccccc1)S(=O)(=O)c1ccc2c(c1)n(C)c(=O)n2C	-33.5	16.1*	6.2	-56.9	0.3	-1.3
COc1ccc(C(=O)Nc2cc(OC)ccc2OC)cc1	8.5	-8.7	-1.5	-2.8	.	.
C#CC(=O)CC1(CN(Cc2ccccc2)C(=O)OC(C)(C)C)CCCCC1	-26.1	17.1*	4.8	-43.4	33.8*	14.8
c1ccc(-c2csc(-n3cccn3)n2)cc1	3.3	-1.1	-0.7	2.9	.	.
COc1ccc(S(=O)(=O)O/N=C2\CCSc3ccc(C)cc32)cc1	-21.4	-1.8	4.7	-6.6	.	.
COc1ccc(OC)c(NC(=O)c2cc(OC(C)=O)cc(C(=O)Nc3cc(OC)ccc3OC)c2)c1	-14.2	18.4*	3.0	-68.0	-0.1	-3.7
SMILES	OPRM1-OPRD1 inv	HTR5A ag	MOR-DOR ag-1	HTR5A inv ctr	MOR-DOR ag-2	HTR5A ag confirm
O=C(C[C@H]1C[C@H](C(=O)N2CCCCC2)[C@@]2(CCc3ccccc3)c3[nH]c4ccc(Cl)cc4c3CCN2C1=O)NCCC1=CCCCC1	16.9	2.7	-3.4	-9.2	.	.
CCCCOc1ccc(C(=O)N/C(=C\c2cccc([N+](=O)[O-])c2)C(=O)OC(C)C)cc1	-21.0	16.1*	4.7	7.8	0.9	1.9
C/C(=N\NS(=O)(=O)c1ccc(C)c([N+](=O)[O-])c1)c1cc2ccccc2o1	13.6	27.1*	-2.8	-64.6	18.9*	-1.5
Cc1nc2ccccc2n1CC(=O)c1ccccc1	12.9	-0.4	-2.5	-8.5	.	.
Cc1ccc(C(=O)O/N=C2\CCSc3ccc(C)cc32)cc1	-0.7	37.3*	0.1	-88.9	1.9	0.9
N#Cc1ccc(OCC(=O)N2CCN(c3ccc(C(F)(F)F)cn3)CC2)cc1	0.5	18.6*	-0.1	-5.7	-0.6	-2.0
O=C(CNS(=O)(=O)c1ccccc1)N1CCN(c2ccccc2)CC1	-13.4	16.0*	2.4	-15.3	1.1	0.3
COCC(O)CNc1ccccc1 (stereo not given)	6.8	-6.5	-1.4	-0.3	.	.
